In PubChem BioAssay AID1159580 (chemical genetic matrix, 2015):
Several values for one entry are separate records, joined by “and”; a condition that tells them apart may be missing. Identical values can stand only once. Screen size: about 5,500 compounds; about 2,000 (36%) were called active. Another 18% or so got no clear call; they are omitted. Rule as the data show it: active = normalized growth mostly below about 0.91 (no sharp cut-off); inconclusive = no clear call, values can overlap the other calls; inactive = mostly above about 0.92. Some of the results follow.

Assay: chemical genetic growth profiling, strain panel (AID 1159580);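 also: tested at 20 µM; growth read once vehicle control cultures reached saturation at 30 °C; 1 = growth at the plate median or of vehicle wells; lower values mean less growth of the strain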
Details: S. cerevisiae deletion strains, growth OD

Measured: normalized growth

CN(C)CC/C=C1/c2ccccc2COc2ccccc21
inactive: locus YAL021C, strain ccr4, hits give low values 0.99 | locus YAL026C, strain drs2, hits give low values 1.03 | locus YAL030W, strain snc1, hits give low values 1.02 | locus YBL061C, strain skt5, hits give low values 1.02 | locus YBR009C, strain hhf1, hits give low values 1.01 | locus YBR021W, strain FUR4, hits give low values 0.991 | locus YBR023C, strain chs3, hits give low values 1.03 | locus YBR171W, strain sec66, hits give low values 1.05 | locus YBR229C, strain ROT2, hits give low values 1 | locus YBR231C, strain swc5, hits give low values 1.04 | locus YBR279W, strain paf1, hits give low values 1.01 | locus YCL011C, strain gbp2, hits give low values 1.03 | locus YCL016C, strain dcc1, hits give low values 1.02 | locus YCL029C, strain bik1, hits give low values 1.02 | locus YCL069W, strain vba3, hits give low values 1.03 | locus YCR088W, strain abp1, hits give low values 1.03 | locus YDL005C, strain med2, hits give low values 1.05 | locus YDL035C, strain GPR1, hits give low values 1.03 | locus YDL040C, strain nat1, hits give low values 1.02 | locus YDL074C, strain BRE1, hits give low values 1.01 | locus YDL101C, strain DUN1, hits give low values 1.02 | locus YDL134C, strain PPH21, hits give low values 1.01 | locus YDL185W, strain tfp1, hits give low values 1.03 | locus YDL192W, strain arf1, hits give low values 1.03 | locus YDR001C, strain nth1, hits give low values 1.01 | locus YDR069C, strain doa4, hits give low values 1.02 | locus YDR101C, strain arx1, hits give low values 0.992 | locus YDR137W, strain rgp1, hits give low values 1.14 | locus YDR159W, strain sac3, hits give low values 1.05 | locus YDR162C, strain NBP2, hits give low values 1.02 | locus YDR195W, strain ref2 1.05 | locus YDR297W, strain sur2, hits give low values 1.03 | locus YDR318W, strain mcm21, hits give low values 1.02 | locus YDR334W, strain swr1, hits give low values 1.02 | locus YDR335W, strain msn5, hits give low values 1.02 | locus YDR388W, hits give low values 1.03 | locus YDR392W, strain spt3, hits give low values 0.987 | locus YDR502C, strain sam2, hits give low values 1.02 | locus YEL003W, strain gim4, hits give low values 1.03 | locus YEL037C, strain rad23, hits give low values 1.02 | locus YEL061C, strain CIN8 (second series), hits give low values 1.02 | locus YEL061C, strain CIN8, hits give low values 1.01 | locus YER015W, strain faa2, hits give low values 0.977 | locus YER016W, strain bim1, hits give low values 1.01 | locus YER110C, hits give low values 1.02 | locus YER111C, strain swi4, hits give low values 1.03 | locus YER155C, strain BEM2 (second series), hits give low values 1.01 | locus YER155C, strain BEM2, hits give low values 1.01 | locus YER167W, strain BCK2, hits give low values 1.01 | locus YFR010W, strain ubp6, hits give low values 1.02 | locus YGL078C, strain dbp3, hits give low values 1.01 | locus YGL086W, strain mad1, hits give low values 1 | locus YGL167C, strain pmr1, hits give low values 1.03 | locus YGL173C, strain kem1, hits give low values 1.03 | locus YGL227W, strain vid30, hits give low values 1.01 | locus YGL240W, strain doc1, hits give low values 1 | locus YGL248W, strain PDE1, hits give low values 1 | locus YGL253W, strain hxk2, hits give low values 1.02 | locus YGR078C, strain PAC10, hits give low values 1.01 | locus YGR135W, strain pre9, hits give low values 1.03 | locus YGR229C, strain SMI1, hits give low values 1.02 | locus YGR252W, strain gcn5, hits give low values 0.972 | locus YHR013C, strain ard1, hits give low values 0.983 | locus YHR027C, strain rpn1, hits give low values 0.983 | locus YHR030C, strain SLT2, hits give low values 1.02 and 1.03 | locus YHR079C, strain IRE1 (second series), hits give low values 1.03 | locus YHR079C, strain IRE1, hits give low values 1.06 | locus YHR094C, strain hxt1, hits give low values 1.01 | locus YHR129C, strain ARP1, hits give low values 1.01 | locus YHR142W, strain chs7, hits give low values 1.02 | locus YHR200W, strain rpn10, hits give low values 1.04 | locus YIL066C, strain RNR3, hits give low values 1.02 | locus YIL073C, strain SPO22, hits give low values 1.11 | locus YIL125W, strain kgd1, hits give low values 1.01 | locus YIR030C, strain dcg1, hits give low values 1.01 | locus YJL092W, strain hpr5, hits give low values 1.03 | locus YJL095W, strain BCK1 (second series), hits give low values 1.03 | locus YJL095W, strain BCK1, hits give low values 0.992 and 1.03 | locus YJL115W, strain asf1, hits give low values 1.03 | locus YJL129C, strain trk1, hits give low values 1.06 | locus YJL134W, strain LCB3, hits give low values 1.01 | locus YJL154C, strain vps35, hits give low values 1.02 | locus YJL164C, strain tpk1, hits give low values 1.02 | locus YJL166W, strain qcr8, hits give low values 1.01 | locus YJL168C, strain set2, hits give low values 1.01 | locus YJL187C, strain SWE1 (second series), hits give low values 1.01 | locus YJR043C, strain POL32, hits give low values 1.01 | locus YJR066W, strain TOR1, hits give low values 0.931 | locus YKL009W, strain mrt4, hits give low values 1.03
